Laboratory results reported in the supplement of paper PMC12350171.
Where a name gives a salt, the structure may show the parent alone. Unmarked numbers belong to inactive results.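 Rule for the calls: active = AUC significantly below DMSO controls by Student t-fit with adjusted P under 0.01; inactive = not significantly reduced.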

Test system: Haemophilus parainfluenzae
Assay: growth AUC normalised to DMSO control (fraction of control); higher = less growth inhibition, active = hit call of the paper
Conditions: 20 µM
Procedure, shortened: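 Hemin and NAD were added to the medium for Haemophilus parainfluenzae. All pathogens, after two anaerobic passages, were inoculated at a starting OD578 of 0.01 into pre-reduced mGAM plates with 20 μM compound and 1% DMSO under breathable seals, and OD578 was read hourly for 24 h in three biological replicates. AUC of each growth curve was obtained with the trapezoidal rule up to the exponential-to-stationary transition and normalised to DMSO controls from the same plate.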

SMILES	growth AUC normalised to DMSO control
C=CCN1CCCC1CNC(=O)c1cc2nn[nH]c2cc1OC (centres undefined) [Alizapride hydrochloride]	1
OCCN1CCN(CCCN2c3ccccc3Sc3ccc(Cl)cc32)CC1 [Perphenazine]	0.924
CC(C)NCC(O)COc1ccc(COCCOC(C)C)cc1 (centres undefined) [Bisoprolol hemifumarate]	1.13
CCN1CCCC1CNC(=O)c1cc(S(N)(=O)=O)ccc1OC (centres undefined) [Sulpiride]	1.02
CC1=C(CC(=O)O)c2cc(F)ccc2/C1=C\c1ccc([S+](C)[O-])cc1 (centres undefined) [Sulindac]	0.942
Cc1oncc1C(=O)Nc1ccc(C(F)(F)F)cc1 [Leflunomide]	0.978
C=C[C@H]1CN2CC[C@H]1C[C@@H]2[C@@H](O)c1ccnc2ccc(OC)cc12 [Quinidine hydrochloride monohydrate]	1.01
CC(NCCc1ccc(O)cc1)C(O)c1ccc(O)cc1 (centres undefined) [Ritodrine hydrochloride]	1
C[C@]12C=CC(=O)C=C1CC[C@H]1[C@@H]3C[C@@H](O)[C@](O)(C(=O)CO)[C@@]3(C)C[C@H](O)[C@@]12F [Triamcinolone]	1.01
C[C@]12C=CC(=O)C=C1CC[C@@H]1[C@@H]2[C@@H](O)C[C@@]2(C)[C@H]1CC[C@]2(O)C(=O)CO [Prednisolone]	0.935
Nc1ccn([C@H]2CC[C@@H](CO)O2)c(=O)n1 [Zalcitabine]	1.06
CCOC(=O)[C@H](CCc1ccccc1)N[C@@H](C)C(=O)N1[C@H](C(=O)O)C[C@@H]2CCC[C@@H]21 [Ramipril]	1.02
CCN(CC)CCOCCOC(=O)C1(c2ccccc2)CCCC1 [Carbetapentane citrate]	1
CCCCOc1ccc(C(=O)CCN2CCCCC2)cc1 [Dyclonine hydrochloride]	0.921
CCOC(=O)[N-]c1c[n+](N2CCOCC2)no1 [Molsidomine]	1.03
CC[N+](C)(CC)CCC[n+]1c(-c2ccccc2)c2cc(N)ccc2c2ccc(N)cc21 [Propidium iodide]	1.04
CC(C)c1c(C(=O)Nc2ccccc2)c(-c2ccccc2)c(-c2ccc(F)cc2)n1CC[C@@H](O)C[C@@H](O)CC(=O)O [Atorvastatin]	0.996
Clc1ccc2c(c1)C(N1CCNCC1)=Nc1ccccc1O2 [Amoxapine]	0.963
C#C[C@]1(O)CC[C@H]2[C@@H]3CCc4cc(OC)ccc4[C@H]3CC[C@@]21C [Mestranol]	1.02
O=C(O)COC(=O)Cc1ccccc1Nc1c(Cl)cccc1Cl [Aceclofenac]	1.01

SMILES	growth AUC normalised to DMSO control
CC1(C)OC(=O)NC1=O [Dimethadione]	1
CCCCC1(COC(=O)CCC(=O)O)C(=O)N(c2ccccc2)N(c2ccccc2)C1=O [Suxibuzone]	0.995
COC(=O)[C@H]1[C@H]2C[C@@H]3c4[nH]c5cc(OC)ccc5c4CCN3C[C@H]2C[C@@H](OC(=O)c2cc(OC)c(OC)c(OC)c2)[C@@H]1OC [Reserpine]	1.07
CN1CCN(CCCN2c3ccccc3Sc3ccc(C(F)(F)F)cc32)CC1 [Trifluoperazine dihydrochloride]	0.927
CC(C)(CO)[C@@H](O)C(=O)NCCCO [(D)-Panthenol]	0.991
CC(=O)OCC(=O)NCCCOc1cccc(CN2CCCCC2)c1 [Roxatidine acetate hydrochloride]	0.971
CCC(=O)OCC(=O)[C@@]1(OC(=O)CC)[C@H](C)C[C@H]2[C@H]3[C@H]([C@@H](O)C[C@@]21C)[C@@]1(C)C=CC(=O)C=C1C[C@H]3Cl [Alclometasone dipropionate]	1.02
Clc1ccc2c(c1)CCc1cccnc1C2=C1CCNCC1 [Desloratadine]	1.03
COCCOC(=O)C1=C(C)NC(C)=C(C(=O)OC/C=C/c2ccccc2)C1c1cccc([N+](=O)[O-])c1 (centres undefined) [Cilnidipine]	1
OC(Cn1cncn1)(Cn1cncn1)c1ccc(F)cc1F [Fluconazole]	1.07
C1N2CN3CN1CN(C2)C3 [Methenamine]	1.05
COC(=O)[C@@H]1[C@H]2C[C@H]3c4[nH]c5ccccc5c4CCN3C[C@@H]2CC[C@@H]1O [Yohimbine hydrochloride]	0.971
Cc1ccccc1OCC(O)CO (centres undefined) [Mephenesin]	0.93
CC(C)NCC(O)COc1ccc(CCOCC2CC2)cc1 (centres undefined) [Betaxolol hydrochloride]	0.988
CCCCNc1c(C(=O)OCC)c(C)nc2c1cnn2CC [Tracazolate hydrochloride]	1.04
CC(CCc1ccccc1)NCC(O)c1ccc(O)c(C(N)=O)c1 (centres undefined) [Labetalol hydrochloride]	0.954
NCc1ccccc1CC(=O)N[C@@H]1C(=O)N2C(C(=O)O)=C(CSc3nnnn3CC(=O)O)CS[C@H]12 [Ceforanide]	0.0189 (active)
COc1cc(C)c(/C=C/C(C)=C/C=C/C(C)=C/C(=O)O)c(C)c1C [Acitretin]	0.995
CC(C)(C)NCC(O)COc1cccc2c1CC(O)C(O)C2 (centres undefined) [Nadolol]	1
